In the library only some 1.4% were active in any assay of this set; here they are far more common.
Vif-APOBEC3G blk: qHTS for Inhibitors of Vif-A3G Interactions: qHTS; HeLa A3G-eYFP + Vif (tagged APOBEC3G with the HIV-1 protein that degrades it), YFP fluorescence, overnight; 410,000 tested, 0.076% active; DNA dC->dU-editing enzyme APOBEC-3G (Homo sapiens), Q9HC16; AID 602310, 2012; Potency, µM (doses to about 46.1 µM), inactives show top-dose activity, negative = active, actives largely listed as inhibitors; also: potency is read from the fitted curve at half-maximal effect; % is scaled to controls: 0 for no effect and ±100 for the full control effect; nearly all actives have a fitted effect of over 60% in size
Target sequence (Q9HC16 whole entry, looked up): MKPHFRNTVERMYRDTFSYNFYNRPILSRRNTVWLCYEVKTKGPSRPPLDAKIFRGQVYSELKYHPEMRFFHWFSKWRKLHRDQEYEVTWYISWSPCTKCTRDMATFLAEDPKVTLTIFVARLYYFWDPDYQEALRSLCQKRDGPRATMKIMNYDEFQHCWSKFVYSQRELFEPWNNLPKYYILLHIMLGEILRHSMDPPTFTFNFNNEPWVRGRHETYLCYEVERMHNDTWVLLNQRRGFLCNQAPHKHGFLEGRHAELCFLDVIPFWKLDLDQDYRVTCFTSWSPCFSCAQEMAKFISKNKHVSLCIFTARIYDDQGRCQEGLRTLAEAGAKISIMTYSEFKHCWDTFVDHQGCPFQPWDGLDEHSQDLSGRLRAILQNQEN
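HeLa cells stably expressing Vif and C-terminally eYFP-tagged A3G, seeded overnight at 37 deg C, then exposed to compound by pintool overnight at 37 deg C. Rise in yellow fluorescence (Ex 488/Em 500-530, Acumen) marks blocked Vif-driven A3G degradation.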
Akt phos inh: HTS Assay for Inhibitors of Akt Phophorylation: Primary Screen; Neuro2A IGF-stimulated pAkt S473 HTRF, 20 min; stronger effect = lower value; activity change, % for hits at 50 µM; 360,000 tested, 0.32% active; AID 651550, 2012; in the data active = activity change below about -80%; inconclusive = mostly about -51% to -80%; also: % is scaled to controls: 0 for no effect and ±100 for the full control effect
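Neuro2A cells in DMEM with 0.5% FBS, overnight at 37 deg C, given compound at single 50 µM final, then IGF (6 nM final) for 20 min at 37 deg C. Lysed; phospho-Akt Ser473 by HTRF after 24 h, 665/615 ratio.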
Vif-APOBEC3F blk: qHTS for Inhibitors of Vif-A3F Interactions: qHTS; HeLa A3F-eYFP + Vif (tagged APOBEC3F with the HIV-1 protein that degrades it), YFP fluorescence increase; Potency, µM (doses to about 46.1 µM), for inactives: top-dose activity, negative = active; 390,000 tested, 0.2% active; also: potency is read from the fitted curve at half-maximal effect; % of control where 0% means no effect; nearly all actives have a fitted effect of over 65% in size
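HeLa cells stably expressing Vif plus C-terminally eYFP-tagged A3F were seeded, incubated overnight at 37 deg C, dosed with compound, incubated overnight again at 37 deg C. Yellow fluorescence (Ex 488/Em 500-530) reported blocked Vif-mediated A3F-eYFP degradation.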
TSG101-PTAP inh: qHTS Assay for Iinhibitors of HIV-1 Budding by Blocking the Interaction of PTAP/TSG101; Fluorescence polarization, FITC-PTAP peptide / Tsg101 binding; AID 493005, 2010; Potency, µM (doses to about 115 µM), inactives show top-dose activity change, negative = inhibition, actives largely listed as inhibitors; Tumor susceptibility gene 101 protein (Homo sapiens), Q99816; 340,000 tested, under 10 active; active = well fitted inhibition curve with a large enough effect in the main read-out, with a control signal flat, not every such curve was filed as active; inconclusive = small, poorly fitted or top-dose-only effect, or effect the other way, or a change in a side signal; inactive = no such curve, though single readings can be large or run the other way; also: potency is read from the fitted curve at half-maximal effect; % of control where 0% means no effect
Target sequence (Q99816 whole entry, looked up): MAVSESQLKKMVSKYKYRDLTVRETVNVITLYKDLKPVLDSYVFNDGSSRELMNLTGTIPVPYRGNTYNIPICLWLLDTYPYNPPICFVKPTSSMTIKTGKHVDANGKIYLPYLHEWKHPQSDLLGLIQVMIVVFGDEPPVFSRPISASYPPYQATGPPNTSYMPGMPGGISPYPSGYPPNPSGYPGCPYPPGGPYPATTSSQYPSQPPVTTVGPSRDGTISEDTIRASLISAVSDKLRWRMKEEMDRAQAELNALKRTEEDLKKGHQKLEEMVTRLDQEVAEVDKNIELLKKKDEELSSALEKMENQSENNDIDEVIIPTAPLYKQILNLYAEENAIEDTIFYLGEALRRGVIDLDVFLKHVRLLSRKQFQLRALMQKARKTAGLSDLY
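Compounds were pin-transferred onto Tsg101 binding domain (10 uM final) in HEPES pH 7.5 buffer, then FITC-PTAP peptide was added at 50 nM final. After 20 min at RT, polarization reported peptide displacement across a qHTS concentration series.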
ASM inhibitor: Inhibitors of Secretory Acid Sphingomyelinase (S-ASM): qHTS | Sphingomyelin phosphodiesterase (Homo sapiens), P17405 | placental ASM, HMU-PC fluorogenic substrate, 60 min | Potency, µM (series often up to 57.5 µM), for the others: at the top dose activity change, negative = inhibition, most hits filed as inhibitors | 340,000 tested, 0.006% active; also: potency is read from the fitted curve at half-maximal effect
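Fluorescence read-out (Ex 386 nm, Em 447 nm) after stopping the reaction at pH 10. Enzyme: ASM from human placenta; substrate HMU-PC0, 9 uM final; 60 min, 37 °C. Compound preincubation 10 min, ambient temperature.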
ALOX12 inh: Primary qHTS assay for inhibitors of human arachidonate 12S-lipoxygenase (ALOX12): Round 2 | Polyunsaturated fatty acid lipoxygenase ALOX12 (Homo sapiens), P18054 | purified 12hLO, xylenol orange hydroperoxide absorbance | Potency, µM (doses to about 108 µM), for inactives: at the top dose activity change, negative = inhibition, most hits filed as inhibitors | 580,000 tested, 1.1% active | AID 1671190, 2021; also: potency is read from the fitted curve at half-maximal effect; % is scaled to controls: 0 for no effect and ±100 for the full control effect
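Purified human 12hLO at 150 nM in 25 mM Hepes, 0.01% Triton X-100, pH 7.0, preincubated 15 min at room temperature with compound. Reaction started with 40 uM arachidonic acid, 30 min at room temperature. Hydroperoxide measured by Fe-xylenol orange, 573/405 nm absorbance ratio.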
Active calls of the source: *; ! = not active in a repeat; [ ] = remark or other dose. Unless noted, calls follow the shape of the dose curve; as a rule, active = well fitted curve in the direction sought with a large enough effect; inconclusive = small, poorly fitted or top-dose-only effect, or another doubt; inactive = no such curve, though single readings can be large; an effect the other way counts as inactive or inconclusive.

For COc1ccccc1Cn1[nH]nnc1=S the results were Vif-APOBEC3G blk -1.2%, Akt phos inh inactive, Vif-APOBEC3F blk 0.4%, TSG101-PTAP inh -3.0%, ASM inhibitor 0.7% and ALOX12 inh 22.4µM*.
For CC(=O)c1ccc(NC(=O)CSc2nnc(C(C)N3C(=O)COc4ccccc43)n2C)cc1 (stereo unspecified) the results were ALOX12 inh -25.2%.
For CSc1c[n+]2c(n1C)CCC2 the results were Vif-APOBEC3G blk -2.8%, Akt phos inh inactive, Vif-APOBEC3F blk -4.8%, TSG101-PTAP inh -7.6%, ASM inhibitor 3.8% and ALOX12 inh 44.7µM*.
For O=C(OCC(=O)N1CCN(c2ccccc2)CC1)c1cccc(Cl)c1 the results were Vif-APOBEC3G blk -1.2%, Akt phos inh -113.2%*, Vif-APOBEC3F blk 2.3%, TSG101-PTAP inh -1.4%, ASM inhibitor -0.1% and ALOX12 inh inconclusive.
`O=[N+]([O-])c1ccccc1-c1ccc(/C=N/O)o1` gave ALOX12 inh -27.9%.
For O=C(NCc1ccc(Cl)cc1)c1cnccn1 the results were Vif-APOBEC3G blk 0.6%, Akt phos inh inactive, Vif-APOBEC3F blk -1.1%, TSG101-PTAP inh -3.1%, ASM inhibitor 3.0% and ALOX12 inh -9.8%.
Screening Cc1ccc(NS(=O)(=O)c2ccc3[nH]c(=O)oc3c2)c(C)c1 returned Vif-APOBEC3G blk 8.8%, Akt phos inh inactive, Vif-APOBEC3F blk -1.2%, TSG101-PTAP inh -2.1%, ASM inhibitor -1.1% and ALOX12 inh 50.1µM*!.
For COc1ccc(C2CC(c3ccc4ccccc4c3)=NN2C(=O)CNC2CCCCC2)cc1 (stereo unspecified) the results were Vif-APOBEC3G blk -7.1%, Akt phos inh inactive, Vif-APOBEC3F blk 6.4%, TSG101-PTAP inh -2.5%, ASM inhibitor -23.3% and ALOX12 inh 44.7µM*.
Screening O=C(C=C(Sc1ccccc1)Sc1ccccc1)C(F)(F)F returned ALOX12 inh 35.5µM*.
`COC(=O)CC1CCNCC1` gave ALOX12 inh -2.4%.
Screening Cc1ccc(-c2cn(-c3ccccc3)c(=S)[nH]2)cc1C returned Vif-APOBEC3G blk -6.0%, Akt phos inh inactive, Vif-APOBEC3F blk 9.5%, TSG101-PTAP inh -7.2%, ASM inhibitor -3.9% and ALOX12 inh 35.5µM*.
`C/C(CCc1ccc2c(c1)OCO2)=N\NC(=S)NC(C)C` gave Vif-APOBEC3G blk 0.5%, Akt phos inh inactive, Vif-APOBEC3F blk 12.6µM*, TSG101-PTAP inh 1.2%, ASM inhibitor 2.4% and ALOX12 inh inconclusive.
C=CCNC(=S)N/N=C(\C)c1cccc(OC)c1 was read as Vif-APOBEC3G blk 1.3%, Akt phos inh inactive, Vif-APOBEC3F blk inconclusive, TSG101-PTAP inh -0.9%, ASM inhibitor -2.4% and ALOX12 inh inconclusive.
For Cc1ccc(C)c(-n2sc3ccc(F)cc3c2=O)c1 the results were Vif-APOBEC3G blk -7.4%, Akt phos inh inactive, Vif-APOBEC3F blk 0.5%, TSG101-PTAP inh -1.3%, ASM inhibitor 2.3% and ALOX12 inh 1.58µM*.
`O=C(NC1CCCCC1)C(c1ccc(-c2ccccc2)cc1)n1c(=O)c(-c2ccco2)nc2ccccc21` (stereo unspecified) gave Akt phos inh inactive and ALOX12 inh 44.7µM*.
`CCOC(=O)Cn1c(=O)c(-c2cc(Br)ccc2N)nc2ccccc21` gave Vif-APOBEC3G blk -23.1%, Akt phos inh inactive, Vif-APOBEC3F blk 11.2µM*, TSG101-PTAP inh inconclusive, ASM inhibitor -0.8% and ALOX12 inh -3.6%.
Screening COc1ccc(-n2sc3ccccc3c2=O)cc1 returned Vif-APOBEC3G blk -11.7%, Akt phos inh inactive, Vif-APOBEC3F blk -10.1% and ALOX12 inh inconclusive.
Screening Cc1cc(C(=O)CN2CCN(CC(=O)Nc3cccc(F)c3)CC2)c(C)n1CCc1cccs1 returned ALOX12 inh -20.6%.
`Cc1ccc(OCCCCNC(C)c2ccccc2)c(C)c1` (stereo unspecified) gave Vif-APOBEC3G blk 2.2%, Akt phos inh inactive, Vif-APOBEC3F blk -26.8%, TSG101-PTAP inh -3.8%, ASM inhibitor -3.2% and ALOX12 inh 4.47µM*.
Screening Cc1ccc(C)c(NC(=S)N/N=C2\CCc3ccccc32)c1 returned Vif-APOBEC3G blk -11.1%, Akt phos inh inactive, Vif-APOBEC3F blk 4.1%, TSG101-PTAP inh -1.6%, ASM inhibitor -1.3% and ALOX12 inh 22.4µM*.
For S=c1[nH]cc(Cc2ccccc2)s1 the results were Vif-APOBEC3G blk 0.4%, Akt phos inh inactive, Vif-APOBEC3F blk -6.7%, TSG101-PTAP inh -1.1%, ASM inhibitor 2.7% and ALOX12 inh 7.94µM*.
For O=c1cc(CO)oc(CN2CCCC2)c1O the results were Vif-APOBEC3G blk 2.6%, Akt phos inh inactive, Vif-APOBEC3F blk -2.5%, TSG101-PTAP inh -9.8%, ASM inhibitor 3.6% and ALOX12 inh -0.8%.
`COc1ccc2c3c([nH]c2c1)[C@@H](CO)N(Cc1ccccc1Cl)CC31CN(C(=O)C2CC2)C1` gave ALOX12 inh 15.8µM*.
For C=CCn1c(SCc2nc3ccccc3nc2C)nnc1-c1ccoc1C the results were Vif-APOBEC3G blk 0.6%, Akt phos inh inactive, Vif-APOBEC3F blk inconclusive, TSG101-PTAP inh -3.4%, ASM inhibitor -0.4% and ALOX12 inh 31.6µM*.
Cc1ccccc1NC(=O)c1ccc(-c2ccc(Cl)cc2Cl)o1 was read as Vif-APOBEC3G blk -5.0%, Akt phos inh inactive, Vif-APOBEC3F blk 3.4%, TSG101-PTAP inh -1.3%, ASM inhibitor -21.4% and ALOX12 inh -13.0%.
For CCOCCCn1c(=O)c2ccccc2n2c(=S)[nH]nc12 the results were Vif-APOBEC3G blk 2.7%, Akt phos inh inactive, Vif-APOBEC3F blk -6.3%, TSG101-PTAP inh -3.0%, ASM inhibitor 1.6% and ALOX12 inh 3.98µM*.
COC(=O)c1ccc(COC(=O)c2cc3c(s2)CCC3)o1 was read as ALOX12 inh 8.91µM*.
Cc1ccsc1C(=O)N1CCC2(CC1)NC(=O)N(c1cccc(F)c1)N2 was read as ALOX12 inh 2.82µM*.

From PubChem
